PubChem BioAssay AID588689 (Southern Research Specialized Biocontainment Screening …, 2011)
About 1,000 (0.29%) of roughly 340,000 compounds were called active. Rule as the data show it: inconclusive = inhibition above about 29% without an active follow-up result; inactive = below that. Not all results are given here. Entries with a potency or affinity are not part of this list.

Molecular target: Genome polyprotein (Dengue virus type 2 (strain 16681-PDK53)) (UniProt P29991)
Experiment: Dengue-2 NS5 methyltransferase inhibitors, primary screen, biochemical, confirmation dose response (AID 588689)
Details: Dengue-2 NS5 methyltransferase capping enzyme assay, at 25 µM, stronger effect = higher value
[1] = measured here: pilot screen replicate inhibition

SMILES	inhibition	inhibition [1] [%]
CC1=CC(C)(C)C(C(=O)O)C(C(=O)O)C1 (stereo unspecified)	-2.42% (inactive)	–
CCOC(=O)/C(C#N)=C1/C=C(C)c2ccccc2N1	-9.35% (inactive)	–
O=C(O)COc1ccc2c(c1)O/C(=C\c1cccs1)C2=O	-8.5% (inactive)	–
O=C(CSc1nncn1-c1ccccc1)N1CCCC1	-4.17% (inactive)	–
CCc1ccc(NC(=O)C2CCCN(S(=O)(=O)c3ccc4c(c3)CCCN4C(C)=O)C2)cc1 (stereo unspecified)	2.65% (inactive)	–
CC(C)C(O)P(=O)(OCc1ccccc1)c1ccc(N(C)C)cc1 (stereo unspecified)	1.35% (inactive)	-3.66
CCOC(=O)C1CCCN1C(=O)c1ccc(OC)c(Br)c1 (stereo unspecified)	0% (inactive)	–
Cc1[nH]c2ccc(Br)cc2c(=S)c1C/C=C/Cl	0% (inactive)	–
CC(=O)c1c(C)oc2c1cc(O)c1ccccc12	-5.41% (inactive)	–
CC(=O)c1coc2c1cc(O)c1ccccc12	-0.78% (inactive)	–
CCN(C(=O)CCN1C(=O)c2ccccc2S1(=O)=O)c1ccccc1	-2.22% (inactive)	–
COc1ccc(C(=O)N2CCOC2CNC(=O)C(=O)NCc2ccc(C)cc2)cc1 (stereo unspecified)	1.73% (inactive)	–
CSc1nc(-c2ccccc2)nc(NC(=O)C(C)C)c1C(C)=O	-10.3% (inactive)	–
O=C(NC1CC2CCCC(C1)N2S(=O)(=O)c1ccccc1)c1ccco1 (stereo unspecified)	1.41% (inactive)	–
CSCC[C@H](NC(=O)c1cccs1)c1nnc2ccccn12	5.35% (inactive)	–
CC(=O)c1c(C)oc2c1cc(NS(=O)(=O)c1ccc(C(=O)O)cc1)c1ccccc12	15.7% (inactive)	–
COc1ccc(S(=O)(=O)Nc2cc3c(C(C)=O)c(C)oc3c3ccccc23)cc1	-1.56% (inactive)	–
Cc1oc2c(cc(NS(=O)(=O)c3ccc(F)cc3)c3ccccc32)c1C(=O)O	11.6% (inactive)	–
CCOC(=O)c1c(C)oc2ccc(NS(=O)(=O)c3ccc(C(=O)O)cc3)cc12	4.37% (inactive)	–
O=C(Cn1cnc2ccccc2c1=O)NCC(=O)N1CCN(Cc2ccc3c(c2)OCO3)CC1	-2.08% (inactive)	–
Cc1cccc(NC(=O)Nc2cnccn2)c1	-2.65% (inactive)	–
Cn1c(=O)c2c(ncn2CCC(=O)N/N=C/c2cccnc2)n(C)c1=O	0.78% (inactive)	–
CN1C(=O)N(c2ccc(Cl)cc2)C(C)(O)CC1(C)C (stereo unspecified)	-7.17% (inactive)	–
Oc1cccc2cc3cccc(O)c3c(O)c12	-2.2% (inactive)	–

SMILES	inhibition	inhibition [1] [%]
COc1cc2cccc(OC)c(=O)c2c(O)c1OC	-2.72% (inactive)	–
O=C(COC(=O)CCC(=O)c1cccs1)NCCc1ccccc1	10.1% (inactive)	–
Cc1cccc(NC(=O)c2cccc(NC(=O)c3ccco3)c2)c1	-3.49% (inactive)	–
Cc1cc(-c2ccccc2)nc2[nH]n(-c3ccccc3)c(=O)c12	14.4% (inactive)	–
O=c1c2c(C(F)(F)F)cc(C(F)(F)F)nc2[nH]n1-c1ccccc1	12% (inactive)	–
COC(C(=O)Nc1ccccc1C(=O)N1CCOCC1)c1ccccc1 (stereo unspecified)	-4.55% (inactive)	–
CN1C(=O)C(C)(C)c2cc(S(=O)(=O)NCc3ccc(Cl)cc3)ccc21	0% (inactive)	–
O=C(O)/C(=C\c1ccccc1)c1ccccc1	-3.95% (inactive)	–
O=C(O)c1cc(=O)c2c(Cl)cc(Cl)cc2[nH]1	-1.47% (inactive)	–
COc1ccc(C(=O)Nc2ccc3nc(N4CCOCC4)sc3c2)cc1OC	-1.84% (inactive)	–
c1csc(-c2cc(N3CCCCC3)c3ccccc3n2)c1	-2.61% (inactive)	–
O=c1c2ccccc2nc(/C=C/c2ccc([N+](=O)[O-])cc2)n1CCCO	-2.58% (inactive)	–
Cc1cnc(=O)[nH]c1SCc1ccc([N+](=O)[O-])cc1	9.19% (inactive)	–
CCOC(=O)N1CCC(NC(=O)c2cc3sccc3n2CC)CC1	-4.86% (inactive)	–
CCN(CC)c1ccc(/C=N/Nc2cccc(C)c2)c(O)c1	7.27% (inactive)	–
Oc1ccc(/C=N/Nc2ccc(Cl)nn2)cc1O	2.61% (inactive)	–
Oc1ccc(/C=N/NC(=S)Nc2cccnc2)c(O)c1	-3.64% (inactive)	–
Oc1cccc(/C=N/NC(=S)Nc2cccnc2)c1O	-2.88% (inactive)	–
Cc1cccc(N/N=C/c2ccccc2O)c1	-8.43% (inactive)	–
Oc1c(Br)cc(Br)cc1/C=N/Nc1ccc(Cl)nn1	7.11% (inactive)	–
COc1ccc(CCC(=O)N2CCN(C3CCCCC3)CC2)cc1	-7.21% (inactive)	–
CC(=O)N1CCN(Cc2nc3cc(NC(=O)c4ccccc4C)ccc3n2C)CC1	-0.69% (inactive)	–
Cc1cc2ncn(C3CC(O)C(CO)O3)c2cc1C (stereo unspecified)	2.33% (inactive)	–
COc1ccc(-c2nn(-c3ccccc3)cc2/C=N/NC(=O)c2cccc(S(=O)(=O)Nc3ccccc3OC)c2)cc1	-3.64% (inactive)	–

SMILES	inhibition	inhibition [1] [%]
C=CCc1cccc2cc(C(=O)N3CCN(C(=O)c4ccccc4)CC3)c(=O)oc12	-4.98% (inactive)	–
C[C@@H]1CN([C@@H](C)CO)S(=O)(=O)c2ccc(Br)cc2O[C@H]1CN(C)C(=O)c1ccncc1	-4.96% (inactive)	–
O=C1NC(=O)/C(=C\c2ccc(Oc3ccc([N+](=O)[O-])cn3)cc2)S1	10.2% (inactive)	–
O=C(c1ccc(N2CCOCC2)c([N+](=O)[O-])c1)N1CCN(c2ccccc2)CC1	-9.43% (inactive)	–
Cc1ccc(/C=C2\NC(=S)NC2=O)cc1[N+](=O)[O-]	3.12% (inactive)	–
CC(C)CN(CC(C)C)c1ccc(/C=N/n2cnnc2)cc1[N+](=O)[O-]	-1.82% (inactive)	–
CN(C)c1ccc(/C=N/NC(N)=S)cc1[N+](=O)[O-]	-11.3% (inactive)	–
COc1ccc(N2CCN(C(=O)c3ccccc3)CC2)c([N+](=O)[O-])c1	0% (inactive)	–
O=C1c2ccccc2C(=O)N1/N=C/c1ccc(Oc2ccc([N+](=O)[O-])cn2)cc1	-2.91% (inactive)	–
O=C1NC(=S)N/C1=C\c1cccc([N+](=O)[O-])c1	2.76% (inactive)	–
COc1ccc(NC(=O)C2CCCN(C(=O)c3ccc(Cl)cc3)C2)cc1S(=O)(=O)N(C)C (stereo unspecified)	-6.34% (inactive)	–
CCOc1ccc(NC(=O)c2ccc3c(c2)N(Cc2ccc(F)cc2)C(=O)CS3=O)cc1 (stereo unspecified)	-7.95% (inactive)	–
COCCN(C(=S)Nc1ccc(Cl)cc1OC)C1CCN(C(C)=O)CC1	-5.17% (inactive)	–
Cc1cc2c(cc1S(=O)(=O)N1CCOCC1)NC(=O)CO2	-0.83% (inactive)	–
COc1ccc(S(=O)(=O)NCC2CCCO2)cc1NC(=O)c1ccc(Cl)cc1 (stereo unspecified)	-0.72% (inactive)	–
C[C@@H]1CN([C@H](C)CO)C(=O)c2cc(NS(=O)(=O)c3cn(C)cn3)ccc2O[C@H]1CN(C)C(=O)Nc1ccccc1	-1.59% (inactive)	–
Cc1ccc(C(=O)NC(=S)Nc2ccc(N3CCOCC3)cc2)c(C)c1	-1.43% (inactive)	–
COc1cccc(N(C(=O)c2snc(C(N)=O)c2N)C(C(=O)NCC2CCCO2)c2ccc(F)cc2)c1 (stereo unspecified)	-6.68% (inactive)	–
CN(C)c1ccc(/C=C/C(=O)c2ccccc2)cc1[N+](=O)[O-]	7.8% (inactive)	–
O=C1NC(=O)c2cc(Oc3ccc([N+](=O)[O-])cc3)ccc21	0.39% (inactive)	–
O=C1Nc2ccccc2/C1=C/c1ccc([N+](=O)[O-])cc1	-15.7% (inactive)	–
COc1cc(C=O)ccc1OS(=O)(=O)c1ccccc1[N+](=O)[O-]	-9.17% (inactive)	–
CN(C)c1ccc(/C=N/N=C(N)N)cc1[N+](=O)[O-]	-2.95% (inactive)	–
COc1ccc(C=O)cc1OS(=O)(=O)c1ccccc1[N+](=O)[O-]	11% (inactive)	–

SMILES	inhibition	inhibition [1] [%]
CC(C)(C)NC(=O)CN(C(=O)C1CSC(=O)C1)c1ccccc1F (stereo unspecified)	-7.12% (inactive)	–
O=C(O)c1ccc(NC(=O)c2cccc(C(=O)Nc3ccc(C(=O)O)cc3)n2)cc1	-1.63% (inactive)	–
Cc1ncn(-c2ccccc2)c1-c1ccccc1	0% (inactive)	–
CCN(CC)S(=O)(=O)c1ccc(OC)c(NS(=O)(=O)c2cccc(C(=O)O)c2)c1	7.95% (inactive)	–
CN=C1S/C(=C\c2cn(CC(=O)OC)c3ccccc23)C(=O)N1C	-17.1% (inactive)	–
CC(=O)n1cc(CO)c2ccccc21	-0.72% (inactive)	–
CC(=O)n1cc(/C=C2/N=C(c3ccccc3)OC2=O)c2ccccc21	19.9% (inactive)	–
COC(=O)Cn1cc(C(=O)OC)c2ccccc21	-2.39% (inactive)	–
COc1ccc(/C=N/NC(=O)c2ccc(O)cc2O)cc1CSc1ccccn1	2.91% (inactive)	–
CCOC(=O)c1c(NC(=O)CSc2nnnn2C)sc(C)c1C	-3.98% (inactive)	–
Cc1ccc(C2NC(=S)N3C(c4ccc(C)cc4)NC(=S)N23)cc1 (stereo unspecified)	-0.57% (inactive)	–
Cc1ccc(NC(=O)c2ccccc2-c2ccccc2C(=O)O)cc1C	-2.19% (inactive)	–
COc1ccc(NC(=O)c2ccccc2-c2ccccc2C(=O)O)cc1	-8.51% (inactive)	–
COc1cccc(NC(=O)c2ccccc2-c2ccccc2C(=O)O)c1	-10.1% (inactive)	–
CCn1c2ccccc2c2cc(NC(C)=O)ccc21	4.77% (inactive)	–
O=C(Nc1ccc2c(c1)C(=O)c1ccccc1-2)c1ccccc1	-0.39% (inactive)	–
CCn1c2ccccc2c2cc(NC(=O)c3ccccc3[N+](=O)[O-])ccc21	1.28% (inactive)	–
CC(=O)Nc1ccc(-c2nc3cc(Cl)ccc3o2)cc1	0% (inactive)	–
O=C(O)c1ccccc1-c1ccccc1C(=O)Nc1cccc(-c2nc3ccccc3o2)c1	8.19% (inactive)	–
CCN(CC)S(=O)(=O)c1cccc(NC(=O)COC(=O)/C=C/c2cccs2)c1	-2.65% (inactive)	–
O=C(O)C1CCN(C(=O)Cc2ccccc2)CC1	2.22% (inactive)	–
c1ccc(C2CC(c3ccccc3)C(c3ccccc3)N2)cc1 (stereo unspecified)	-3.92% (inactive)	-2.44
